Data as given in PubChem BioAssay AID1259309 (ICCB-Longwood Screening Facility, Harvard Medical School, 2017).
“And” between values parts separate entries of the source, which are not always exact repeats. Identical values can stand only once. Among all 330,000 compounds or so, about 1,800 (0.55%) were called active. Cut-off read from the data, not from the text of the source: active = growth inhibition above about 68%; inactive = the rest. The sample as a whole holds a higher share of actives than the screen did.

Test: growth inhibition of ugtP-null S. aureus, primary screen, RN4220 ugtP deletion, OD600 (AID 1259309);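 note: plate controls were untreated wells for no effect and antibiotic for full effect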
Settings: 16 h, active compounds read high

Row | SMILES | growth inhibition
1 | Cc1c(O)ccc(C(Cc2ccc3ccccc3n2)=NN)c1O | 7.02% (inactive)
2 | O=C(/C=C/Nc1ccccc1)c1cnc(-c2ccccc2)s1 | -8.21% (inactive)
3 | CC(=NNC(=O)c1ccncc1)c1ccc(NC(=O)c2ccc(Cl)cc2Cl)cc1 | -4.36% (inactive)
4 | ON=C1CC2(CC(=NO)C1=NO)OCCO2 | -5.45% (inactive)
5 | COc1ccc(C2CC(=O)C=C(c3ccc4ccn(C)c4c3)C2)cc1 (centres undefined) | 4.99% (inactive)
6 | CCOc1ccc2c(c1)C(c1ccc(C)cc1)=NNC(c1ccc(C)cc1)=N2 | 10.8% (inactive)
7 | O=C(O)CCC(=NNC(=O)c1cn(-c2ccccc2)nc1-c1ccccc1)C(=O)O | 0.633% (inactive)
8 | CC(CC(=O)Nc1ccccn1)=NNC(=O)C(=O)Nc1cccc(C)c1 | 3.99% (inactive)
9 | CCn1c(SCCC(C)C)nnc1-c1c[nH]c2ccccc12 | -3.66% (inactive)
10 | Oc1ccccc1C=NNc1cccc2cccnc12 | 83% (active)
11 | Cc1ccc(NC(=S)NN=C2CC(C)(C)Oc3ccc(O)cc32)cc1 | -1.6% (inactive)
12 | Cc1ccc(NC(=S)Nc2ccc(F)cc2)cc1 | -2.35% (inactive)
13 | COc1cccc(C=NNc2ncnc3c2ncn3Cc2ccccc2)c1O | 2.15% (inactive)
14 | O=C(Nc1ccc2ccccc2c1)Nc1ccc2snnc2c1 | 94.2% (active)
15 | C=C[C@]1(C)CC(OC(=O)CSCCN(CC)CC)[C@]2(C)C(C)CC[C@]3(CCC(=O)C32)C(C)C1O (some centres undefined) | 99.9% (active) and 100% (active)
16 | C(=Nn1c2ccccc2c2ccccc21)c1ccccc1 | 11.7% (inactive)
17 | NC(=O)C(=Cc1ccccc1)NC(=O)C=Cc1ccccc1 | -1.58% (inactive)
18 | COC(=O)c1ccc(C23CC4(C2)C(CN(Cc2cccnc2)C4c2ccccc2)C3c2ccc(Cl)nc2)cc1 (centres undefined) | 8.61% (inactive)
19 | Cc1nn(-c2ccccc2)c(Cl)c1/C=C/C(=O)c1ccc(O)cc1 | 86.2% (active)
20 | Cc1cccc(OCC(=O)NC2CC(C)(C)NC(C)(C)C2)c1 | -2.79% (inactive)

Row | SMILES | growth inhibition
21 | O=C(NN=Cc1cccnc1)C1CC1(c1ccccc1)c1ccccc1 (centres undefined) | 9.47% (inactive)
22 | O=C(NC(=S)Nc1cccc2c(O)cccc12)c1cccc(Br)c1 | 99.6% (active)
23 | CCC(C)N1CCC2(CC1)N=c1c(c3c4c5c(C)c(O)c3c(O)c1=NC(=O)C(C)=CC=CC(C)C(O)C(C)C(O)C(C)C(OC(C)=O)C(C)C(OC)C=CO[C@@](C)(O5)C4=O)N2 (some centres undefined) | 99.6% (active)
24 | CC(C)=CCc1ccc(O)c(=O)cc1C(C)C | -4.82% (inactive)
25 | Cc1cc(=O)n2[nH]c(-c3cccc(Cl)c3)cc2n1 | -2.61% (inactive)
26 | Cc1cccc(-n2c(C)cc(C=NNC(=O)c3ccco3)c2C)c1 | -2.71% (inactive)
27 | Cc1ccc(S(=O)(=O)N(Cc2cccc([N+](=O)[O-])c2)C(=O)N2CCN(C)CC2)cc1 | 2.43% (inactive)
28 | O=C1C=C(c2cccc(CO)c2)CC(c2ccc(Cl)cc2)C1 (centres undefined) | 7.76% (inactive)
29 | Cc1c(N2C(=O)CSC2=NN=Cc2ccccc2O)c(=O)n(-c2ccccc2)n1C | 7.58% (inactive)
30 | CC(=NNC(=O)C1CC1c1ccccc1)c1cccs1 (centres undefined) | 3.01% (inactive)
31 | COC(=O)c1ccc(-c2c(-c3ccccc3)ncc3cc(OC)c(OC)cc23)cc1 | 97.6% (active)
32 | Cc1cc(C)c(C#N)c(SCC(=O)Nc2ccccc2)n1 | -0.258% (inactive)
33 | CC(C)C(=O)NC(=S)Nc1ccccc1F | 14.2% (inactive)
34 | COc1cccc(C2CC=C(C(=O)O)C(c3ccc(F)cc3)N2S(=O)(=O)c2ccc(C)cc2)c1 (centres undefined) | 24.5% (inactive)
35 | OCc1ccc(-c2ccccc2)c(-c2ccccc2)c1 | 89.2% (active)
36 | N#CC(=C(O)CCl)c1nnc2n1CCCCC2 | 4.05% (inactive)
37 | CC(C)C(NC(=O)c1ccc(Cl)cc1)C(=O)O (centres undefined) | 0.934% (inactive)
38 | O=C(CN1CCCCC1)Nc1ccc(Br)cc1C(=O)c1ccccc1Cl | 88.6% (active)
39 | CCCCC1CC1C(NC(=O)c1cccs1)c1ccc(C(F)(F)F)cc1 (centres undefined) | 3.18% (inactive)
40 | Cc1ccc(C=NNC(=O)c2ccc(C(=O)NN=Cc3ccc(C)s3)o2)s1 | -0.554% (inactive)

Row | SMILES | growth inhibition
41 | COc1ccc(CNC(=O)Cc2ccc(-c3ccccc3)cc2)cc1OC | -1.11% (inactive)
42 | COc1ccc(C(=O)NN=Cc2ccc(OC(=O)c3cccc4ccccc34)c([N+](=O)[O-])c2)cc1 | 96.8% (active)
43 | N#C/C(=C/c1ccc(Cl)cc1)NC(=O)c1ccccc1 | -7.93% (inactive)
44 | CCOc1ccc(-c2cc(C)[n+](CCN(CC)CC)c(-c3ccc(OCC)cc3)c2)cc1 | 97.1% (active)
45 | CC(C)C(=NNc1ccccc1[N+](=O)[O-])c1ccccc1 | 42.3% (inactive)
46 | O=C(NN=Cc1ccc(F)cc1)c1ccc(F)cc1 | 3.85% (inactive)
47 | COc1ccc(C(CCN(Cc2ccc(OC)c(OC)c2)C(=O)CCl)c2ccccc2)cc1 (centres undefined) | 98% (active)
48 | Cn1c(=O)[nH]c(=O)c2c1nc(N1CCCCC1)n2CC=NNc1ccc(C(=O)O)cc1 | 10.4% (inactive)
49 | OCc1ccc(OCCCOc2cccc3cccnc23)cc1 | -3.52% (inactive)
50 | CCC(=O)CC(c1ccc([N+](=O)[O-])cc1)c1c(O)c2ccccc2oc1=O (centres undefined) | 12% (inactive)
51 | CCOc1ccc2ccccc2c1C=NNC(=O)CNC(=O)C(c1ccccc1)c1ccccc1 | 22.4% (inactive)
52 | CC(C)(C)Cc1nnc(NC(=O)c2cc(-c3ccccc3)nc3ccccc23)s1 | -17.6% (inactive)
53 | CC(=NNc1cccc(C(=O)O)c1)c1cc2ccccc2o1 | 5.08% (inactive)
54 | CC1COc2ccccc2N1C(=O)c1ccc(F)cc1 (centres undefined) | -0.431% (inactive)
55 | Cc1cc([N+](=O)[O-])cc(C=NNC(=O)C2COc3ccccc3O2)c1O (centres undefined) | 9.3% (inactive)
56 | Cc1cccc(NC(=O)CSC(N)=O)c1C | 8.69% (inactive)
57 | CCCc1c(C(=O)NN=Cc2ccncc2)nnn1-c1nonc1N | -1.92% (inactive)
58 | CCC1CCCCN1C(=O)NC(CCSC)C(=O)OC (centres undefined) | 7.53% (inactive)
59 | COc1ccc2c(c1OC)CN1CCc3cc4c(cc3C1C2O)OCO4 (centres undefined) | 15.5% (inactive)
